Bioassay records (PubChem)
Dicer inh: inhibitors of human Dicer processing of pre-microRNA; Q9UPY3; cat-ELCCA pre-miR-21 Dicer processing, chemiluminescence; hits give high values; z-score at 25 µM; hit rate 6% among 47,000; AID 1347074; in the data active = z-score above about 3, passing the limit was not always enough;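 note: plate controls were vehicle for no effect and no enzyme for full effect; higher signal means more uncleaved substrate so more Dicer inhibition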
* = called active by the depositor. Only a selection was taken, and hits are over-represented in it overall.

SMILES	Dicer inh
CC(C)CC(=O)N1CCN(CC2CC=CCC2)CC1 (stereo not given)	1.57
Fc1ccc(N(Cc2ccc3c(c2)OCO3)C(=S)Nc2ccccc2Cl)cc1	1.14
Cc1cnc(NC(=O)CCC(=O)O)c(C)n1	-0.06
COc1ccccc1N1CCN(S(=O)(=O)CC23CCC(CC2=O)C3(C)C)CC1 (stereo not given)	-2.02
CCOC(=O)c1cnn(-c2c([N+](=O)[O-])c(C)nn2C)c1N	-0.1
OCCCNc1ncnc2c1sc1nc(-c3ccccc3)c3c(c12)CCCC3	-0.45
CCOc1ccc2c(c1)C(C)=CC(C)(C)N2C(=O)NC1CCCCC1	1.87
COc1ccc(N=Nc2c(O)ccc3ccccc23)cc1	3.43*
CC(=O)Oc1ccc2oc(C)c(C(=O)OC(C)C)c2c1	0.44
C=CCN1C(=O)SC(CC(=O)O)C1=O (stereo not given)	-0.77
Cc1oc2ccc(OC(C)C(=O)O)cc2c1C(=O)O (stereo not given)	0.81
CCOC(=O)c1c(NC(=O)c2ccco2)sc2c1CCC(CC)C2 (stereo not given)	-3.11
CSc1nnc2c(n1)OC(c1ccc(O)cc1)Nc1ccc(Br)cc1-2 (stereo not given)	-0.55
CCOC(=O)c1sc2nc(C)cc(C)c2c1NC(=O)Nc1ccccc1	0.17
CCOC(=O)C(=CNNS(=O)(=O)c1cc(C(F)(F)F)cc(C(F)(F)F)c1)C(=O)OCC	-0.88
Cc1cc(C=Cc2ccc3cc(N(C)C)ccc3[n+]2C)c(C)n1-c1ccccc1	42.7
CC1CCN(c2oc(-c3cccs3)nc2S(=O)(=O)c2ccccc2)CC1	0.05
CCN(CC)C(=NC(=O)c1c(Cl)cccc1Cl)SC	-1.16
Cn1c(=O)c2c(nc(NCCO)n2Cc2cccc3ccccc23)n(C)c1=O	3.08*
CCCC(=O)c1cc2cc(Br)cc(Br)c2oc1=O	-0.04
COc1cc(/C=N/Nc2nc3ccccc3s2)cc(OC)c1OC	3.47*
O=C(O)CCCC(=O)Nc1nc2nccc(-c3ccccc3)n2n1	-0.66
Cc1ccc(S(=O)(=O)Oc2cc(C)ccc2C)cc1	-0.61
CCOC(=O)N1CCc2c(sc3c2C(=O)NC(c2ccc(OC)cc2OC)N3)C1 (stereo not given)	0.44
CC(=O)Nc1ccc(N2COc3ccc(Br)cc3C2)cc1	-0.26
SMILES	Dicer inh
OC(C#CCN1CCOCC1)c1cccs1 (stereo not given)	4.03*
O=C1O/C(=C\c2cc3c4c(c2)CCCN4CCC3)c2ccc([N+](=O)[O-])cc21	-0.52
O=[N+]([O-])c1cccnc1Sc1cc(Cl)ccc1Cl	-0.4
Cc1ccc(C)c(COc2ccc(C)nc2NC(=O)c2ccc(F)cc2)c1	3.83*
CN(c1ccc(Br)cc1)c1nc(=O)c2cccnc2s1	-0.58
Cc1nn(-c2ccc([N+](=O)[O-])cc2)c2[nH]c3ccccc3c(=O)c12	4.16*
Cc1cc(=O)n2c(n1)NC(N1CCc3ccccc31)=NC2c1ccc(F)cc1 (stereo not given)	-1.2
COc1cccc(-c2nc(-c3cc4cc(OC)ccc4[nH]c3=O)no2)c1	0.46
CC(C)(C)OC(=O)Nc1ccc(Cl)cc1	-1.18
CCOc1cc(C(F)(F)F)c(C(=O)N(C)Cc2ccc(Cl)cc2)cn1	0.46
Nc1ccccc1NC(=S)Nc1ccccc1C(F)(F)F	1.82
FC(F)(F)c1cc(-c2noc(C3CCc4ccccc4O3)n2)cc(C(F)(F)F)c1 (stereo not given)	-0.01
CCOC(=O)C1=C(CC)NC2=C(C(=O)CC(C)(C)C2)C1c1ccccc1 (stereo not given)	-1.27
COc1ccc2c(c1)Cc1sc(NC(=O)c3ccc(OC)c(Br)c3)nc1-2	-3.74
CC(C)(C)NC(=O)c1cc2nc3c(c(C(F)(F)F)n2n1)CCc1ccccc1-3	3.58*
CCCc1cc2c(=O)c(-c3ccc4c(c3)OCCO4)coc2cc1O	0.45
CCN(CC)c1ccc(C(Nc2ccccn2)c2ccc3cccnc3c2O)cc1 (stereo not given)	2.79
COC(=O)c1ccc(C2SCC(=O)N2c2nc3ccccc3s2)cc1 (stereo not given)	-0.79
O=C(CN1C(=O)c2cccc3cccc1c23)N1CCN(c2ccc(F)cc2)CC1	-0.9
CCN(CC)C(=O)Cn1cc(C(=O)c2cccs2)c2ccccc21	1.04
CCOC(=O)c1cc2nc(Nc3ccc(OC)cc3)sc2s1	3.28*
COc1cccc(-c2nc(-c3ccccc3)no2)c1OC	-0.58
Cc1ccc(-c2nc3ncccc3o2)cc1N	-0.93
COC(=O)c1sc2ccccc2c1Cl	-0.81
CC(C)CC(NC(=O)Cc1ccsc1)C(=O)NNC(=O)c1ccccc1Cl (stereo not given)	-0.88
OCC(CO)(CO)NC(=S)Nc1ccc(F)c(Cl)c1	0.43
Cc1ccc(/C=C/c2onc3c(=O)n(C)nc(C)c23)cc1	-0.8
COc1cccc(Cn2c(-c3nonc3N)nc3ccccc32)c1	4.23*
CC1(C)CCC2(C=CC(=O)C=C2)C(SCc2ccccc2)=N1	-1.61
Cc1ccc(C2Nn3c(nnc3-c3ccccc3)SC2C(=O)N2CCOCC2)cc1 (stereo not given)	-0.66
